Measured values taken from PubChem BioAssay AID1508601 (ICCB-Longwood Screening Facility, Harvard Medical School, 2020).
Values joined by “and” are separate entries in the source; they are usually repeats but may differ in a detail not shown here. Equal entries are not always repeated. Screen size: about 5,700 compounds; about 85 (1%) were called active. Cut-off read from the data, not from the text of the source: active = p53-positive nuclei above about 36% (passing the limit was not always enough); inactive = the rest. The list comes from a sample in which actives are over-represented; it also holds similar structures and randomly drawn compounds. Some structures have more than one record in an assay (separate samples or runs), and their calls can disagree.

Experiments:
[1] = p53 stabilisation in HPV-positive human cells, imaging, p53-positive nuclei imaging, 24 h, 48 h (AID 1508601); details: 24/48 h
[2] = molecular target: Cellular tumor antigen p53 (Homo sapiens) (UniProt P04637); experiment: as above; details: 24/48 h, stronger effect = higher value
Chain of Cellular tumor antigen p53 (Homo sapiens) (P04637 whole entry, looked up): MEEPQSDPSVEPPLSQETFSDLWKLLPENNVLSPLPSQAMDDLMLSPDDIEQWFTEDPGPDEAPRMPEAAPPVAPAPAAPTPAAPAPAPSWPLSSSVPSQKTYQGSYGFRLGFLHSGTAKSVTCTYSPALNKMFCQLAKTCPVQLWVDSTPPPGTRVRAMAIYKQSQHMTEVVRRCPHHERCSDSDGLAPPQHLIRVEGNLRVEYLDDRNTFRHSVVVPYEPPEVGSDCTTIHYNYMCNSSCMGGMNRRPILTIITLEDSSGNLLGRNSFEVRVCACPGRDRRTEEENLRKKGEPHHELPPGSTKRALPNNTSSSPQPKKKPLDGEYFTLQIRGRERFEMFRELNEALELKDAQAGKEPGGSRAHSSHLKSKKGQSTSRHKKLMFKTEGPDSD

[3] = measured here: cell number at 24 h, Library stock concentration: 10 mM
[4] = measured here: cell number at 48 h, Library stock concentration: 10 mM
[5] = Library stock concentration: 10 mM
[6] = measured here: p53 positive nuclei at 24 h, Library stock concentration: 10 mM
[7] = measured here: cell number at 24 h, Library stock concentration: 80 uM
[8] = measured here: cell number at 24 h, Library stock concentration: 400 uM
[9] = measured here: cell number at 24 h, Library stock concentration: 2 mM
[10] = measured here: cell number at 48 h, Library stock concentration: 80 uM
[11] = measured here: cell number at 48 h, Library stock concentration: 400 uM
[12] = measured here: cell number at 48 h, Library stock concentration: 2 mM
[13] = Library stock concentration: 80 uM
[14] = Library stock concentration: 400 uM
[15] = Library stock concentration: 2 mM
[16] = measured here: p53 positive nuclei at 24 h, Library stock concentration: 80 uM
[17] = measured here: p53 positive nuclei at 24 h, Library stock concentration: 400 uM
[18] = measured here: p53 positive nuclei at 24 h, Library stock concentration: 2 mM

Question: What does the source list for CNC(=O)c1ccc(Nc2ncc(C(F)(F)F)c(NCc3nccnc3N(C)S(C)(=O)=O)n2)cc1?
Answer: nuclei count, normalised ([1]; measured here: cell number at 24 h, Library stock concentration: 46 uM): 91.8%; nuclei count, normalised ([1]; measured here: cell number at 24 h, Library stock concentration: 278 uM): 82%; nuclei count, normalised ([1]; measured here: cell number at 24 h, Library stock concentration: 1.67 mM): 95.8%; nuclei count, normalised [1, 3]: 47.5%; nuclei count, normalised ([1]; measured here: cell number at 48 h, Library stock concentration: 46 uM): 91.6%; nuclei count, normalised ([1]; measured here: cell number at 48 h, Library stock concentration: 278 uM): 86.7%; nuclei count, normalised ([1]; measured here: cell number at 48 h, Library stock concentration: 1.67 mM): 108%; nuclei count, normalised [1, 4]: 33.5%; p53-positive nuclei, normalised ([2]; Library stock concentration: 46 uM): -0.225% (inactive); p53-positive nuclei, normalised ([2]; Library stock concentration: 278 uM): -0.256% (inactive); p53-positive nuclei, normalised ([2]; Library stock concentration: 1.67 mM): 0.138% (inactive); p53-positive nuclei, normalised [2, 5]: 14.9% (inactive); p53-positive nuclei, normalised ([2]; measured here: p53 positive nuclei at 24 h, Library stock concentration: 46 uM): -0.00777%; p53-positive nuclei, normalised ([2]; measured here: p53 positive nuclei at 24 h, Library stock concentration: 278 uM): -0.0569%; p53-positive nuclei, normalised ([2]; measured here: p53 positive nuclei at 24 h, Library stock concentration: 1.67 mM): 0.153%; p53-positive nuclei, normalised [2, 6]: 8.89%

Question: With CN(c1ccccc1CNc1nc(Nc2ccc3c(c2)CC(=O)N3)ncc1C(F)(F)F)S(C)(=O)=O as the compound, how does the nuclei count, normalised [1, 7] read?
Answer: 112% and 102%

Question: And the nuclei count, normalised [1, 8]?
Answer: 112% and 102%

Question: What about the nuclei count, normalised [1, 9] of the same compound?
Answer: 83.1% and 86.6%

Question: What about the nuclei count, normalised [1, 3] of the same compound?
Answer: 33.4% and 36.5%

Question: What about the nuclei count, normalised [1, 10] of the same compound?
Answer: 116% and 109%

Question: What about the nuclei count, normalised [1, 11] of the same compound?
Answer: 120% and 115%

Question: What about the nuclei count, normalised [1, 12] of the same compound?
Answer: 81.2% and 88.6%

Question: And the nuclei count, normalised [1, 4]?
Answer: 22.6% and 25.6%

Question: What about the p53-positive nuclei, normalised [2, 13] of the same compound?
Answer: -0.0383% (inactive) and 0.0654% (inactive)

Question: What about the p53-positive nuclei, normalised [2, 14] of the same compound?
Answer: 0.0612% (inactive) and 0.141% (inactive)

Question: What about the p53-positive nuclei, normalised [2, 15] of the same compound?
Answer: 1.2% (inactive) and 0.96% (inactive)

Question: What about the p53-positive nuclei, normalised [2, 5] of the same compound?
Answer: 55.4% (inactive) and 54.9% (active)

Question: What about the p53-positive nuclei, normalised [2, 16] of the same compound?
Answer: -0.06% and 0.248%

Question: What about the p53-positive nuclei, normalised [2, 17] of the same compound?
Answer: 0.0578% and 0.322%

Question: What about the p53-positive nuclei, normalised [2, 18] of the same compound?
Answer: 0.201% and 0.404%

Question: And the p53-positive nuclei, normalised [2, 6]?
Answer: 43.5% and 27.2%

Question: What does the source list for CS(=O)(=O)c1cccc(CNc2nc(Nc3ccc4c(c3)CCC(=O)N4)ncc2C(F)(F)F)c1?
Answer: nuclei count, normalised [1, 7]: 112%; nuclei count, normalised [1, 8]: 104%; nuclei count, normalised [1, 9]: 111%; nuclei count, normalised ([1]; measured here: cell number at 24 h, Library stock concentration: 3.33 mM): 70.4%; nuclei count, normalised [1, 3]: 48.4%; nuclei count, normalised [1, 10]: 115%; nuclei count, normalised [1, 11]: 109%; nuclei count, normalised [1, 12]: 115%; nuclei count, normalised ([1]; measured here: cell number at 48 h, Library stock concentration: 3.33 mM): 76.2%; nuclei count, normalised [1, 4]: 28.9%; p53-positive nuclei, normalised [2, 13]: 0.032% (inactive); p53-positive nuclei, normalised [2, 14]: -0.135% (inactive); p53-positive nuclei, normalised [2, 15]: 0.159% (inactive); p53-positive nuclei, normalised ([2]; Library stock concentration: 3.33 mM): -0.301% (inactive); p53-positive nuclei, normalised [2, 5]: 1.33% (inactive); p53-positive nuclei, normalised [2, 16]: -0.0118%; p53-positive nuclei, normalised [2, 17]: -0.00681%; p53-positive nuclei, normalised [2, 18]: 0.177%; p53-positive nuclei, normalised ([2]; measured here: p53 positive nuclei at 24 h, Library stock concentration: 3.33 mM): -0.516%; p53-positive nuclei, normalised [2, 6]: 0.847%
